# Test results from PubChem BioAssay (EPA / NIEHS).
# The source made the active and inactive calls. How the source made its calls: active means hit-call score of the fitted dose curve at least 0.9, where 1 is the maximum; inactive means score below 0.9.
# Experiment: APR_HepG2_MitoMembPot_72hr: Apredica 72-hour HepG2 Assay for Mitochondrial Membrane Potential (AID 2282917)
# Settings: imaging, actives raise or lower the signal
# Experimental: APR_HepG2_72hr is a cell-based, multiplexed-readout assay that uses HepG2, a human liver cell line, with measurements taken at 72 hours after chemical dosing in a 384-well plate.APR_HepG2_MitoMembPot_72hr is one of 10 assay component(s) measured or calculated from the APR_HepG2_72hr assay. It is designed to make measurements of dye binding, a form of membrane potential reporter, as detected with fluorescence intensity signals by HCS Fluorescent Imaging technology.Data from the assay component APR_HepG2_MitoMembPot_72hr was analyzed into 1 assay endpoint. This assay endpoint, APR_HepG2_MitoMembPot_72hr, was analyzed with bidirectional fitting relative to DMSO as the negative control and baseline of activity. Using a type of membrane potential reporter, gain or loss-of-signal activity can be used to understand changes in the signaling. Furthermore, this assay endpoint can be referred to as a primary readout, because this assay has produced multiple assay endpoints where this one serves a signaling function. To generalize the intended target to other relatable targets, this assay endpoint is annotated to the cell morphology intended target family, where the subfamily is organelle conformation.
# Cells were treated with dimethyl sulfoxide (DMSO) as a solvent control at a final concentration of 0.5% v/v or with compounds in DMSO with a resulting final DMSO concentration of 0.5% v/v. Compound treatment was done at concentrations of 0.39, 0.78, 1.56, 3.12, 6.24, 12.5, 25, 50, 100, and 200 uM in duplicate on each plate. Cells were treated with compounds for 1, 24, or 72 hr. Carbonyl […] m-chloro-phenylhydrazone (CCCP) and taxol were used as positive controls for mitochondrial function and cytoskeletal stability, respectively; DMSO served as the negative control for this experiment. Cells were fixed by the direct addition of 50 uL formaldehyde in Hank's Balanced Salt Solution (HBSS) to a final concentration of 3.7%. After incubation in the fixation medium for 30 min at room temperature (293-298 K), cells were rinsed twice with HBSS and treated with cell permeabilization buffer (16 uL of 0.5% Triton X-100) for 10 min at room temperature (293-298 K) before labeling. For mitochondrial membrane potential and mitochondrial measurements, pre-fixed cells were incubated with 50 uL of MitoTracker Red CMXRos (Invitrogen) at a concentration of 250 nM for 30 min before fixation. In the remaining cases, post-fixed cells were labeled by incubation with a multiplexed mixture of primary antibodies in HBSS for 60 min at room temperature (293-298 K) to detect immunoreactivity of c-Jun (1:500), phospho-histone H3 (1:100), phospho-histone H2A.x (1:200), p53 (1:400), alpha-tubulin (1:200) and Hoechst 33342 (2 ug/mL). Cells were labeled for multiplexed imaging on two separate plates: a) Hoechst 33342, MitoTracker Red, phospho-histone H3, and alpha-tubulin, and b) Hoechst 33342, phospho-histone H2A.x, and c-Jun. A final rinse with HBSS (50 uL) was performed before analysis. The primary and secondary antibodies for the proteins were phospho-histone H3 (rabbit anti-phospho-histone H3 and FITC-donkey anti-rabbit IgG), phospho-histone H2A.x (mouse anti-phospho-histone H2A.x and FITC-donkey anti-mouse IgG), c-Jun (rabbit anti-phospho-c-Jun and Cy3-donkey anti-rabbit IgG), p53 (sheep anti-p53 and Cy5-donkey anti-sheep IgG), alpha-tubulin (mouse anti-alpha-tubulin and Cy5-donkey anti-mouse IgG). These antibodies are available as the CellCiphr HepG2 assay kit (Millipore).Digital images of each well were captured using a Cellomics ArrayScan VTI (Thermo Scientific Cellomics) (0.8 NA objective, 0.63x optical coupler, and XF-93 filter set) at 20x magnification. The images were acquired using the autofocus feature of the ArrayScan instrument, which entails the following steps. First, the camera focuses on channel 1 (Hoechst 33342), where nuclei are identified. Second, a Z offset of 1 um is used for capturing mitochondria (MitoTracker Red). […]
Compound,outcome,AC50
CCCCCOC(C)=O,inactive,–
CCOC(N)=O,inactive,–
CCCOc1ccc(S(=O)(=O)N2CCN(CC)CC2)cc1-c1nc2c(CC)n(Cc3ccccn3)nc2c(=O)[nH]1,inactive,–
Cn1cc[nH]c1=S,inactive,–
CC[C@H](C)C(=O)O[C@H]1C[C@H](O)C=C2C=C[C@H](C)[C@H](CC[C@@H](O)C[C@@H](O)CC(=O)O)[C@H]21,inactive,–
O=C(O)[C@H](O)[C@@H](O)C(=O)O,inactive,–
C[C@@H](Oc1ccc(CNC(=O)c2cccnc2Oc2ccc3c(c2)OCO3)c(F)c1)C(=O)O,inactive,–
CC(=O)c1ccccc1,inactive,–
O=C(NO)C1(NS(=O)(=O)c2ccc(Oc3ccc(F)cc3)cc2)CCOCC1,inactive,–
CCn1nc(C)c2c1C(=O)NCC(c1ccc(O)cc1)=N2,inactive,–
COS(C)(=O)=O,inactive,–
CCc1cccc(CC)c1N,inactive,–
Nc1ccn([C@@H]2O[C@H](CO)[C@@H](O)[C@@H]2O)c(=O)n1,inactive,–
CCN(CC)C(=S)SSC(=S)N(CC)CC,–,37.4 µM (active)
NC(=O)N(O)[C@@H]1COc2cc(OCc3ccccc3)ccc21,inactive,–
O=S1(=O)CCCO1,inactive,–
CCCCCCCCCCCCCCCCOS(=O)(=O)O,inactive,–
CCCC(CCC)C(=O)O,inactive,–
CCOc1ccc2[nH]cc(C(=O)NCc3ccccc3)c(=O)c2n1,inactive,–
CCCc1ccccc1,inactive,–

Compound,outcome,AC50
CCCCOC(=O)c1ccccc1,inactive,–
COc1cc2c(c(OC)c1OC)-c1ccc(OC)c(=O)cc1[C@@H](NC(C)=O)CC2,inactive,–
CC(C)c1nnc2ccc(-c3ocnc3-c3cc(F)ccc3F)cn12,inactive,–
c1ccc(C(O[C@@H]2CCCN(CCc3ccc4c(c3)OCO4)C2)c2ccccc2)cc1,inactive,–
CCCCCCCC/C=C\CCCCCCCC(=O)OC[C@@H](O)[C@H]1OC[C@H](O)[C@H]1O,inactive,–
OCC(CO)(CO)CO,inactive,–
O=c1[nH]cnc2c1ncn2[C@H]1CC[C@@H](CO)O1,inactive,–
CCCCCCCCN(C)C,inactive,–
NC(N)=O,inactive,–
Cc1nc(-c2ccccn2)ncc1C(=O)Nn1cc(C)c2cc(F)ccc21,inactive,–
CCCCCCCC1CCC(=O)O1 (stereo not given),inactive,–
Cc1ncc([C@@H](CCCCCCc2ccc3c(n2)NCCC3)CC(=O)O)cn1,inactive,–
CCc1ccc(O)c(C(C)(C)C)c1,inactive,–
C[C@]12C=CC(=O)C=C1CC[C@H]1[C@@H]3C[C@@H](O)[C@](O)(C(=O)CO)[C@@]3(C)C[C@H](O)[C@@]12F,inactive,–
CCCCN1C(=O)[C@@H]([C@H](O)C2CCCCC2)NC(=O)C12CCN(Cc1ccc(Oc3ccc(C(=O)O)cc3)cc1)CC2,inactive,–
NC(=O)NN=Cc1ccc([N+](=O)[O-])o1,inactive,–
NC(=O)N1c2ccccc2C=Cc2ccccc21,inactive,–
OC[C@H]1O[C@@](CO)(O[C@H]2O[C@H](CO)[C@@H](O)[C@H](O)[C@H]2O)[C@@H](O)[C@@H]1O,inactive,–
COc1cc(C(C)C)c2c(c1)S(=O)(=O)N(COc1cc(=O)n3cccc(OCCN4CCCCC4)c3n1)C2=O,inactive,–
Cc1nccn1-c1ccc(Sc2cccc(C3(C(N)=O)CCOCC3)c2)cc1,inactive,–
